The values that follow come from PMC4336329 (PLoS ONE, 2015).

SMILES strings stand for the structures. The whole screen tested about 310,000 compounds, of which about 14,000 (4.5%) showed an effect of 50% or more. Effects have a minus sign here. This excerpt belongs to a sample that is enriched for strong results.
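Further: peak tail current of the secondary pulse compared with the same well before compound.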

Chain of human ether-à-go-go-related gene (hERG) potassium channel (Q12809 whole entry, looked up): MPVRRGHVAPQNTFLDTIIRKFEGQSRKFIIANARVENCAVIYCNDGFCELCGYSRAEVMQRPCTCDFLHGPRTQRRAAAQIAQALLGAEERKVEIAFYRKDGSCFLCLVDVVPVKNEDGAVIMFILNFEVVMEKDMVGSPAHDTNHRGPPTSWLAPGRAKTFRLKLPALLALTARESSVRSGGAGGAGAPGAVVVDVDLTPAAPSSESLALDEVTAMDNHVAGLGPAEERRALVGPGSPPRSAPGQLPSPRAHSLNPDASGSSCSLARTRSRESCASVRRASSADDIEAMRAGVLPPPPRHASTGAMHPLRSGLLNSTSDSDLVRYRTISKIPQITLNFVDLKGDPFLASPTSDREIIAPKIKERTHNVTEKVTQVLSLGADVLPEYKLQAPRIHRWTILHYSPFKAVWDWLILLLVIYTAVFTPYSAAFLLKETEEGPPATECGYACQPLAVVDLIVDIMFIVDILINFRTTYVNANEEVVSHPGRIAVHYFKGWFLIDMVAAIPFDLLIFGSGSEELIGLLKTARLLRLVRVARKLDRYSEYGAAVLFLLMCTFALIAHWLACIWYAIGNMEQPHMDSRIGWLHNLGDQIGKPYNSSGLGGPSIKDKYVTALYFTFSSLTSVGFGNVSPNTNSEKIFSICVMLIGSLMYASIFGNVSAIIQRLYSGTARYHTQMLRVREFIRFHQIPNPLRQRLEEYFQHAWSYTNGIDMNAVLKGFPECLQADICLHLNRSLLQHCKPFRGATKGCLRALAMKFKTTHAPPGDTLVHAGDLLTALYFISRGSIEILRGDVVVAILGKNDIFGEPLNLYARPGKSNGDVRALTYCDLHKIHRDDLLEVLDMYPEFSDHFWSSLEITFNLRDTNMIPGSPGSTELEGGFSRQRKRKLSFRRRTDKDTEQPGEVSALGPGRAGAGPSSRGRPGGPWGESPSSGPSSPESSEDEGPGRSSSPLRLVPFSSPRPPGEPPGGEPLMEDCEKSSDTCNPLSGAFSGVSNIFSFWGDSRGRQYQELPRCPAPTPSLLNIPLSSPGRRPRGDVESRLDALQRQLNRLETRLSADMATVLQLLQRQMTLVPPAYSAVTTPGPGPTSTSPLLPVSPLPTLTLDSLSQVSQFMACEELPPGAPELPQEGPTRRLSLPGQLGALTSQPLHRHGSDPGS

This experiment has as its target human ether-à-go-go-related gene (hERG) potassium channel (human, UniProt Q12809). In words: primary screen, population patch clamp on CHO cells stably expressing hERG; higher = less effect of the substance.
On to `CCC(C(=O)Nc1ccc(C(=O)O)cc1NC(=O)C(CC)c1ccccc1)c1ccccc1` (stereo not drawn), for which the “hERG current change (%, negative = inhibition) at 10uM” value turned out to be 9.71%.
`Cn1cc(CN2CCCC(CNC(=O)c3ccc4c(c3)OCO4)C2)c2ccccc21` (stereo not drawn): the “hERG current change (%, negative = inhibition) at 10uM” value is -43.6%.
The figure for `O=c1c2ccccc2c(=O)n(Cc2ccccc2)n1Cc1ccccc1` is 16.8%; for `O=C(Nc1ccccc1F)C1CCN(S(=O)(=O)c2cccnc2)CC1` it is 9.24%.
On to `CC(=O)Nc1ccc(/C=C(\C#N)C(=O)NC2CCCCC2)cc1`, for which the “hERG current change (%, negative = inhibition) at 10uM” value is listed as 11.2%.
The figure for `COc1ccccc1CNC(=O)COC(=O)c1nc(Cl)ccc1Cl` is -2.78%; for `O=C(COc1ccc([N+](=O)[O-])cc1)Nc1ccc(N2CCCC2)cc1` it is 12.1%; for `COc1cccc(N2CCN(S(=O)(=O)c3cccc4cccnc34)CC2)c1` it is 15.5%.
Next, `CC(C)(C)c1nnc(NC(=O)c2cc(-c3ccccc3)nc3ccccc23)s1`: 17.3%; `CSc1ccc(C(=O)C2CCCN(Cc3cccn3-c3cccnc3)C2)cc1` (stereo not drawn): -65.1%.
Next, `O=C(COC(=O)c1ccccc1NC(=O)c1ccco1)Nc1ccc2c(c1)OC(F)(F)O2`: 12.2%.
On to `CC(C)Cn1c(SCC(=O)N2CCN(C(=O)c3ccco3)CC2)nc2ccccc2c1=O`, for which the “hERG current change (%, negative = inhibition) at 10uM” value is recorded as -73.2%.
The figure for `CCCCOC(=O)c1cc(=O)[nH]c2ccc(C)cc12` is 5.6%; for `C=CCn1c(O)c(C(CC)=NCc2ccc3c(c2)OCO3)c(=O)[nH]c1=O` it is 3.09%.
The figure for `Cc1ccccc1C1NC(=S)NC2=C1C(=O)CC(C)(C)C2` (stereo not drawn) is 18.5%; for `CCN1CCN(Cc2nc3cc(NC(=O)COc4ccc([N+](=O)[O-])cc4)ccc3n2C)CC1` it is -18.7%; for `Cc1ccc2c(Cl)cc(Cl)c(OCC(=O)N3CCOCC3)c2n1` it is -8.28%.
`COC(=O)c1ccc(OCC(O)CN2CCN(CC(O)COc3ccc(C(=O)OC)cc3)CC2)cc1` (stereo not drawn): the “hERG current change (%, negative = inhibition) at 10uM” value is -72.9%.
The figure for `CSc1ccccc1C(=O)NCCOc1cccc(C)c1` is 17.7%.
The figure for `CN1CCN(c2ccccc2NC(=O)c2cccs2)CC1` is -47.5%; for `CCCCN1C(=O)C(C)=C(C)C1OCCc1ccc(OC)c(OC)c1` (stereo not drawn) it is 18.2%.
`CC(CC(=O)Nc1cc(S(=O)(=O)N2CCOCC2)ccc1OCC(F)(F)F)c1ccccc1` (stereo not drawn): the “hERG current change (%, negative = inhibition) at 10uM” value is reported as -50.2%.
Next, `CCOc1ccc(NC(=O)CN(C)CC(=O)Nc2cccc(Cl)c2C)cc1OCC`: -10.4%; `CC(C)n1c(SCc2cc(=O)[nH]c3ccccc23)nc2c1c(=O)n(C)c(=O)n2C`: -7.13%.
For the molecule `O=C(Cc1ccc(NC2=NC3CS(=O)(=O)CC3S2)cc1)NCc1ccccc1Cl` (stereo not drawn), the “hERG current change (%, negative = inhibition) at 10uM” value was 6.5%.
The figure for `Nc1cccc(-c2cc3ccccc3oc2=O)c1` is 6.38%.
The figure for `Cl.O=c1c(-c2ccccc2)coc2c(CN3CCCCC3)c(O)ccc12` is 14.6%; for `Cc1nnc2ccc(-c3ccc(NS(C)(=O)=O)cc3)nn12` it is -16%.
Next, `CC(=O)Oc1ccc(-c2cccc(C(=O)N(C)c3ccc(O)cc3)c2)cc1`: -17.8%; `Cc1ccccc1NC(=O)COc1coc(CN2CCN(Cc3ccccc3)CC2)cc1=O`: -53.3%; `Cc1ccccc1NC(=S)N/N=C1\CC(C)(C)Oc2ccc(O)cc21`: 42.1%.
Regarding `COC(=O)C1=C(c2ccc(OC)c(OC)c2)C[C@@H]2CC[C@H]1N2C(=O)NCCCOC(C)C`, the “hERG current change (%, negative = inhibition) at 10uM” value turned out to be 15.3%.
The figure for `O=S(=O)(c1ccc(O)cc1)c1ccc(O)cc1` is 16.9%.
Next, `Cc1cc(CN2CCCC(CNC(=O)c3ccc(F)cc3)C2)cc(C)c1O` (stereo not drawn): -24.1%.
Next, `Brc1ccc(-n2cc(-c3ccccc3)c3c(NN4CCOCC4)ncnc32)cc1`: -15.7%.
As for `Cc1cc2ccc3ccccc3c2cc1CN(C)C.Cl`, the “hERG current change (%, negative = inhibition) at 10uM” value is listed as -51.9%.
Next, `O=C(Cn1ncc2c3ccccc3n(Cc3ccccc3)c2c1=O)NCCCN1CCCC1`: -72.5%.
The figure for `O=c1cc(CSc2ccccc2)[nH]c2ccccc12` is 8.17%; for `CCCCn1c(N)c(N(CC(C)C)C(=O)c2ccc(-c3ccc(Cl)cc3)o2)c(=O)[nH]c1=O` it is 1.07%; for `NNC(=O)c1cccc(S(=O)(=O)Nc2cccc(C(F)(F)F)c2)c1` it is 1.4%.
The figure for `CCc1nc(N2CCN(C(C)=O)CC2)c(C#N)c2c1COC(C)(C)C2` is -0.704%; for `CC1(C)c2[nH]c3ccccc3c2C[C@H]2C(=O)N(N)CC(=O)N21.Cl` it is 19%.
As for `O=C(C1=C[C@H](c2ccc3c(c2)OCO3)C[C@H](OCCCCO)O1)N1CCN(Cc2ccc3c(c2)OCO3)CC1`, the “hERG current change (%, negative = inhibition) at 10uM” value was -69.1%.
Turning to `Cc1cccc(C(=O)N[C@@H](C)C(=O)N2CCN(c3ncccn3)CC2)c1`, the “hERG current change (%, negative = inhibition) at 10uM” value was found to be -3.21%.
The figure for `CCN(CC(O)COc1ccc(OCC(O)CN(CC)C2CCCCC2)cc1)C1CCCCC1` (stereo not drawn) is 22.2%; for `CCc1cc(=O)oc2c(C)c(OCC(=O)NCCCN3CCOCC3)ccc12` it is -31.8%.
The figure for `Cc1cc2nccc(-c3ccccn3)n2n1` is 28.3%.
The figure for `Cc1ccc(OCCNCc2ccccc2)c(C)c1.O=C(O)C(=O)O` is -6.1%; for `O=C(C1CCCN(S(=O)(=O)c2ccc(F)cc2)C1)N1CCCCCC1` (stereo not drawn) it is -24%.
Turning to `CCOC(=O)C1=CN(CC2CCCO2)C=C(C(=O)OCC)C1c1ccccc1C(F)(F)F` (stereo not drawn), the “hERG current change (%, negative = inhibition) at 10uM” value was -64.7%.
The figure for `Cc1cc(C)c(C#N)c(SCc2ccccc2C)n1` is 17.7%; for `O=C(OCc1ccc(F)cc1)c1cc(S(=O)(=O)N2CCCCC2)ccc1N1CCOCC1` it is 2.16%; for `O=S(=O)(c1ccc(Br)cc1)N1CCN=C1SCc1cccc(F)c1` it is 8.08%.
Next, `O=C1NC(=O)C(=Cc2cc([N+](=O)[O-])ccc2N2CCCCC2)C(=O)N1`: 7.84%; `CC(CCc1ccccc1)NC(=O)CN1CCN(c2ccc(O)cc2)CC1` (stereo not drawn): -37.1%; `O=C(O)/C(=C\c1ccccc1)c1ccccc1`: -0.424%.
Next, `COc1ccc(C)cc1-n1c(SCC(=O)NC2CC2)nc2ccccc2c1=O`: -17.4%.
For `Cc1ccccc1NC(=O)NNC(=O)OC(C)(C)C`, the “hERG current change (%, negative = inhibition) at 10uM” value is given as -6.37%.
On to `CN(CC1CCCN(CCc2ccc(Cl)cc2)C1)C(=O)CC(F)(F)F` (stereo not drawn), for which the “hERG current change (%, negative = inhibition) at 10uM” value is on record as -60.5%.
In the case of `CCOc1cccc(/C=C(/C#N)c2nc3ccccc3[nH]2)c1OCC(=O)O`, the “hERG current change (%, negative = inhibition) at 10uM” value turned out to be 14.1%.
Next, `Cc1cc(N2CCN(C(=O)c3ccco3)CC2)nc(-c2ccccc2)n1`: -65.4%; `CCC(C)C(NC(=O)C1CCC(C)CC1)C(=O)Nc1ccc(OC)cc1OC` (stereo not drawn): -4.26%; `Cc1ccc2c(c1)C1CN(C)CCC1N2C(=O)CCCN1C(=O)c2cccc3cccc(c23)C1=O` (stereo not drawn): -57.4%.
Next, `CCCCN(C)C(=O)CCC(=O)Nc1ccc2nc(N3CCN(C)CC3)cc(C)c2c1`: 11%; `OCC1(CCc2ccccc2)CCN(Cc2c(F)ccc(F)c2F)CC1`: -36.9%; `Cc1ccc(N2C(=O)CS(=O)(=O)CC2=O)cc1`: 22.9%.
Next, `COc1ccc(C(CC(=O)N2CCCC2)C(C)C)cc1` (stereo not drawn): -2.25%.
Take `COc1ccc(S(=O)(=O)N2CCC(C(=O)NCCCc3ccccc3)CC2)cc1`: the “hERG current change (%, negative = inhibition) at 10uM” value is listed as -35.9%.
Next, `Cc1cc(=O)n(C)c(=O)n1CCCCOc1ccc([N+](=O)[O-])cc1`: -68.9%.
Next, `CCCSc1nnc2nc3c(nn12)c1ccccc1n3C`: -49.7%; `CCC(C)NCCOCCOc1ccc(Br)cc1.O=C(O)C(=O)O` (stereo not drawn): -18.1%.
Next, `OCCOCCn1c(CCNc2nc(-c3ccc(F)cc3)cs2)nc2cc(C(F)(F)F)ccc21`: -61.1%; `Clc1cccc(Cl)c1OCCOCCNCc1ccccc1.O=C(O)C(=O)O`: -31.2%; `CC(C)c1cc(C(=O)N2CCCC(CCC(=O)N3CCN(c4ccccn4)CC3)C2)no1` (stereo not drawn): -36.8%.
Consider `CCCCN(CCCNC(=O)Cn1nc(CC)n2c(cc3sc(C)cc32)c1=O)Cc1ccccc1`, for which the “hERG current change (%, negative = inhibition) at 10uM” value was -47.1%.
Next, `Cc1nc2nc(-c3ccccc3)cc(=O)n2[nH]1`: 11.8%; `CN(CC(=O)Nc1ccccc1Br)C(=O)CN1CCN(Cc2ccc(Cl)cc2)CC1`: -66.9%.
The figure for `COc1ccc(CN2CCN(CCc3ccccc3)C(CCO)C2)cc1Cn1cncn1` (stereo not drawn) is -35.8%; for `Cc1cc(=O)oc2cc(OCC(=O)N3CCN(C(C)c4ccccc4)CC3)c(Cl)cc12` (stereo not drawn) it is -35.1%.
Next, `Cc1cc2c(cc1S(=O)(=O)CCC(=O)N(C)Cc1ccccc1)OCC(=O)N2`: -35%; `c1coc(CNc2c3c(nc4ccccc24)CCC3)c1`: -78.7%; `COc1cccc(C2C(=O)c3ccccc3C2=O)c1`: 16.9%.
For `CN(C)CCOCCOc1ccc(Cl)cc1C(C)(C)C.O=C(O)C(=O)O`, the “hERG current change (%, negative = inhibition) at 10uM” value came out at -37.3%.
With `C=C1C(=O)[C@@]23[C@H](O)C[C@@H]4C(C)(C)CC[C@H](O)[C@]4(C)[C@@H]2C[C@H](O)[C@@H]1[C@H]3O`, the “hERG current change (%, negative = inhibition) at 10uM” value was determined as -0.141%.
For the molecule `COC(=O)C1=C(N)Oc2cc(C)n(Cc3ccncc3)c(=O)c2C1c1cccnc1` (stereo not drawn), the “hERG current change (%, negative = inhibition) at 10uM” value is recorded as -14.8%.
Consider `CC(C)N(Cc1nnc(-c2ccc(Cl)cc2)o1)C(=O)C1=COCCO1`, for which the “hERG current change (%, negative = inhibition) at 10uM” value is -19.9%.
The figure for `Cc1ccc(C)c(N2CCN(c3ccncc3N)CC2)c1` is -47.8%; for `Cc1ccccc1CN1CCNCC1.Cl` it is 14%.
The figure for `Cc1ccccc1-n1cnnc1SCC(=O)N1CCN(c2ccccc2)CC1` is -57.7%; for `O=C(OCc1ccc(Br)cc1)c1cccc(S(=O)(=O)N2CCCC2)c1` it is -6.47%.
Next, `CC1(C)CC(=O)C=C(Nc2cccc(F)c2)C1`: 17%; `CCOC(=O)COc1ccc(S(=O)(=O)N2CCN(c3ccc(F)cc3)CC2)cc1`: -60%.
With `CCOc1ccc2nc(CN3CCN(Cc4ccsc4)C(CCO)C3)ccc2c1` (stereo not drawn), the “hERG current change (%, negative = inhibition) at 10uM” value is on record as -47%.
